We go through seven compounds from PubChem BioAssay (Tox21).

Assay [1] is described as follows: qHTS assay for small molecules that induce genotoxicity in human embryonic kidney cells expressing luciferase-tagged ATAD5 - cell viability (AID 651634; calls by dose curve; also: nearly all actives have a fitted effect of over 25% in size). An outline of the steps:
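HEK293T cells expressing luciferase-tagged ATAD5 were exposed to compound or DMSO for 15.5 hr at 37C, 5% CO2. Viability was then read as live-cell protease activity by CellTiter-Fluor fluorescence after 30 min at 37C.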
For orientation: qHTS replaces the single test concentration by a dilution series.

A short description of assay [2]: qHTS assay for small molecule disruptors of the mitochondrial membrane potential - cell viability (AID 720634; calls by dose curve;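 also: human HepG2 liver cancer cells; series mostly up to about 83 µM; nearly all actives have a fitted effect of over 20% in size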). The essentials:
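HepG2 cells seeded overnight at 37 C, then exposed to compound or DMSO for 1 hr at 37 C, 5% CO2. m-MPI dye added, then CellTiter-Glo for 30 min at room temperature; viability read as ATP luminescence.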

Assay [3] is described as follows: qHTS assay to test for compound auto fluorescence at 535 nm (green) in HepG2 cells (AID 720675).
Assay [4] in a line: qHTS assay to test for compound auto fluorescence at 535 nm (green) in HEK293 cells (AID 720680).
Assay [5] is described as follows: qHTS assay to test for compound auto fluorescence at 460 nm (blue) in HEK293 cell free culture (AID 720681). The essentials: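 Blue fluorescence (Ex 405/Em 460 nm, triamterene-equivalent) was read immediately after pin transfer of compound or DMSO into medium (DMEM, 10% FBS) without cells.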
Assay [6] can be described thus: qHTS assay to test for compound auto fluorescence at 535 nm (green) in HEK293 cell free culture (AID 720682). An outline of the steps: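 Green-channel intensity (Ex/Em 485/535 nm) was recorded from compound-treated wells containing only DMEM with 10% FBS. Fluorescein provided the equivalency standard.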
The nature of assay [7]: qHTS assay to test for compound auto fluorescence at 590 nm (red) in HEK293 cell free culture (AID 720683). The essentials: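 Red-channel autofluorescence of compounds in culture medium (DMEM, 10% FBS), no cells, measured at 540/590 nm. Rose Bengal sodium is the reference fluorophore for equivalence.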
Assay [8] in a line: qHTS assay to test for compound auto fluorescence at 590 nm (red) in HepG2 cell free culture (AID 720684). The essentials: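 Steps: dispense MEM/10% FBS medium, no cells; pin compound or DMSO vehicle; read red channel, Ex/Em 540/590 nm. Output given as Rose Bengal sodium equivalents.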
A short description of assay [9]: qHTS assay to test for compound auto fluorescence at 460 nm (blue) in HepG2 cell free culture (AID 720685). An outline of the steps: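 Compound (23 nL) or DMSO pinned into cell-free MEM with 10% FBS; blue fluorescence read at 405/460 nm excitation/emission, expressed as auto-fluorescence equivalency to triamterene.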
The nature of assay [10]: qHTS assay to test for compound auto fluorescence at 535 nm (green) in HepG2 cell free culture (AID 720686).
Assay [11] can be described thus: qHTS assay to identify small molecule antagonists of the androgen receptor (AR) signaling pathway using the MDA cell line - cell viability counter screen (AID 743041; also: nearly all actives have a fitted effect of over 45% in size; also: potency is read from the fitted curve at half-maximal effect). An outline of the steps:
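Cells were plated at 3,000 per well and left 5 h. Compounds in DMSO were then pinned in, followed by R1881. After 16 h at 37C, CellTiter-Fluor fluorescence gave viability.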

In assay [12] the test system is thyroid hormone receptor (rat, GH3 cells). As to the kind of experiment: qHTS assay to identify small molecule agonists of the thyroid receptor (TR) signaling pathway (AID 743066; calls by dose curve).
Assay [13] is described as follows: qHTS assay to identify small molecule antagonists of the estrogen receptor alpha (ER-alpha) signaling pathway - cell viability counter screen (AID 743074; calls by dose curve;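 also: HEK293 cells carrying ER-alpha-UAS-bla reporter stimulated with 17beta-estradiol; nearly all actives have a fitted effect of over 45% in size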; also: potency is read from the fitted curve at half-maximal effect).
Assay [14] is described as follows: qHTS assay to identify small molecule antagonists of the estrogen receptor alpha (ER-alpha) signaling pathway using the BG1 cell line - cell viability counter screen (AID 743081).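 Also: compound given together with 17beta-estradiol as the ER stimulus; nearly all actives have a fitted effect of over 45% in size.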 Also: potency is read from the fitted curve at half-maximal effect.
For the next assay, the target named is Aromatase (Homo sapiens) (UniProt P11511). Nature of the assay: qHTS assay to identify aromatase inhibitors (AID 743083). Also: nearly all actives have a fitted effect of over 55% in size. Also: potency is read from the fitted curve at half-maximal effect.
Assay [15] can be described thus: qHTS assay to identify aromatase inhibitors - cell viability counter screen (AID 743084).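 Also: cells stimulated with testosterone during compound exposure; nearly all actives have a fitted effect of over 55% in size.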 Also: potency is read from the fitted curve at half-maximal effect.
The nature of assay [16]: qHTS assay to identify small molecule that activate the aryl hydrocarbon receptor (AhR) signaling pathway - cell viability counter screen (AID 743086). Also: nearly all actives have a fitted effect of over 45% in size. Also: potency is read from the fitted curve at half-maximal effect. An outline of the steps: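 Cytotoxicity counter screen: CellTiter-Fluor signal (30 min, 37 C) in 4000 HepG2 cells/well carrying the DRE-luciferase reporter, following 24 h compound exposure at 37 C.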
A short description of assay [17]: qHTS assay to identify small molecule phospholipidosis (PLD) inducers (AID 1259344; active = well fitted curve in the direction sought with a large enough effect; an effect the other way counts as inactive or inconclusive). An outline of the steps: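 Phospholipidosis is scored by imaging LipidTOX-stained pits in HepG2 cells exposed to compound for 24 h at 37 C; pit counts and integrated intensities per well and per cell serve as outputs.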
The target in assay [18] is Nuclear receptor subfamily 1 group I member 2 (Rattus norvegicus) (UniProt Q9R1A7). As to the kind of experiment: Rat pregnane X receptor (rPXR) activation by small molecules, qHTS assay (AID 1346983). Also: nearly all actives have a fitted effect of over 20% in size. The following applies: rPXR luciferase reporter cells, One-Glo luminescence, 24 h; max activation: stronger effect = higher value. The essentials: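 Luminescent readout (One-Glo luciferase, 30 min room temperature) followed 24 hr compound treatment at 37 C of rPXR cells plated 2,000 per well and preincubated 5hr; qHTS format with compounds delivered in DMSO.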

Assay [19] deals with Aryl hydrocarbon receptor (Homo sapiens) (UniProt P35869). Nature of the assay: qHTS assay to identify small molecule that activate the aryl hydrocarbon receptor (AhR) signaling pathway (AID 743085). Also: nearly all actives have a fitted effect of over 15% in size. Also: potency is read from the fitted curve at half-maximal effect.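 As to activation: HG2L7.5c1 human HepG2 liver cells with stably integrated DRE-driven firefly reporter; series mostly up to about 70 µM.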 An outline of the steps:
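AhR agonist activity is inferred from enhanced light output of a DRE-controlled firefly luciferase reporter in HepG2 cells, measured with ONE-Glo following 24 h treatment at 37C.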

The structures appear in SMILES notation. Where “and” joins values, the source holds several entries; their conditions need not be identical. Equal values may be shown once. Results filed as inconclusive are left out. Some structures have more than one record in an assay (separate samples or runs), and their calls can disagree. Calls of active or inactive are those of the source. Unless noted, calls follow the shape of the dose curve; as a rule, active = well fitted curve in the direction sought with a large enough effect in the repeat runs; inconclusive = weak or mixed curves; inactive = no such curve, though single readings can be large; an effect the other way counts as inactive or inconclusive.
% is scaled to controls: 0 for no effect and ±100 for the full control effect.

Chain of Nuclear receptor subfamily 1 group I member 2 (Rattus norvegicus) (Q9R1A7 whole entry, looked up): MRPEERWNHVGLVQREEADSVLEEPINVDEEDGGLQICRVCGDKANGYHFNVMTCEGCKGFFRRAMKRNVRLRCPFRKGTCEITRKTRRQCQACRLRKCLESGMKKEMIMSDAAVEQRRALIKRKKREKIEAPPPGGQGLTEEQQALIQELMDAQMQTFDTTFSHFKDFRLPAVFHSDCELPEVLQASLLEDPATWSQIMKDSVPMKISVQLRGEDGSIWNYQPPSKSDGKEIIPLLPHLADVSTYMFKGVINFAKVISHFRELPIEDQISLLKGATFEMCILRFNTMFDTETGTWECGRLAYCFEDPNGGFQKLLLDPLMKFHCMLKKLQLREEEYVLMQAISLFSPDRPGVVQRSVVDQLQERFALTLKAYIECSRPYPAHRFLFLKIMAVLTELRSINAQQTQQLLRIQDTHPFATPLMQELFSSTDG
Chain of Aromatase (Homo sapiens) (P11511 whole entry, looked up): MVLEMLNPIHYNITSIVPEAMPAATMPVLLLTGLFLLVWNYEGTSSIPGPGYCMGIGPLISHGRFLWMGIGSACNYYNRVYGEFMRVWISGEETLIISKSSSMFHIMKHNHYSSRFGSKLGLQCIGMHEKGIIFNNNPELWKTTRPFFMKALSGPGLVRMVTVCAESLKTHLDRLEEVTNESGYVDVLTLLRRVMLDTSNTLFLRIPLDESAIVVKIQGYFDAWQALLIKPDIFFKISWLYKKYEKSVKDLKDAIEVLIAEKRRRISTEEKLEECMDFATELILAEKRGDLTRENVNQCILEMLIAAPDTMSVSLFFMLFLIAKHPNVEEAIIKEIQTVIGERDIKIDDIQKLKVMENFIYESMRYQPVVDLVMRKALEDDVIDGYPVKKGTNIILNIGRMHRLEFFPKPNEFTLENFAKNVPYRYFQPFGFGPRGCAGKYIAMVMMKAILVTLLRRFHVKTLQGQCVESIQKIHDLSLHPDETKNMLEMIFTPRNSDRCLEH
Chain of Aryl hydrocarbon receptor (Homo sapiens) (P35869 whole entry, looked up): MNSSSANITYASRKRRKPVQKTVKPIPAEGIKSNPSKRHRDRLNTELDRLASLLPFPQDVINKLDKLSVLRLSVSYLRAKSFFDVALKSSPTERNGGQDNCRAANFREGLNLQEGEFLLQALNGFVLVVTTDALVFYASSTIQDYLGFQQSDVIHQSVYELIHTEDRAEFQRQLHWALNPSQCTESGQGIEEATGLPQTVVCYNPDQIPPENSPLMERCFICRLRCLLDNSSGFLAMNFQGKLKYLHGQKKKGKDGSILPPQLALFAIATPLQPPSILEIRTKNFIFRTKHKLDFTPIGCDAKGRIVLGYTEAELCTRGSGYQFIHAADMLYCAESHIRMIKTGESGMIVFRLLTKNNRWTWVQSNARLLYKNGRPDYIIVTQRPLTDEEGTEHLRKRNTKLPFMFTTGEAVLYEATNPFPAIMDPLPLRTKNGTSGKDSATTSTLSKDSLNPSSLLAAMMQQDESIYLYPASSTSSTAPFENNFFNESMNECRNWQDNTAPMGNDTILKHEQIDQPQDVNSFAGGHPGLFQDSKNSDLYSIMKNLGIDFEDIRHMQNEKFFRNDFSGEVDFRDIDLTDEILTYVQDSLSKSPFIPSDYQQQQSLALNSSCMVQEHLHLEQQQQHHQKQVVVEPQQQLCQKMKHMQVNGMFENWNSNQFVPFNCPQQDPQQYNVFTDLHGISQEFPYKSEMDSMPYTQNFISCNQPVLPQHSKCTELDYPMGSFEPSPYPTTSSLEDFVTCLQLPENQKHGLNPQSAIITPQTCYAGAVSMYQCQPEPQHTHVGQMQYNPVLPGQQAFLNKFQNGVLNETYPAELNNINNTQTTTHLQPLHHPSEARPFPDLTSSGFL

In the case of `Cc1ccccc1-n1c(C)nc2ccccc2c1=O`, the Potency entry in assay [1], in assay [2], in assay [3], in [4], in assay [5] and in assay [6] was “inactive” in each case. The Potency result in [9], in assay [10], in [11], in assay [12], in assay [13] and in assay [14] was “inactive” each time. Moreover, the Potency entry (with Aromatase (Homo sapiens); in assay [17]) was “inactive” throughout. Further, the compound was called inactive in assay [7] and in [8]. Moreover, the Potency result in assay [15] is “inactive and 24.1 µM (active)”; in assay [16] it was “inactive and 24.1 µM (active)”. The max activation in assay [18] is 9.97% (inactive).
As for `CC(C)(O)[C@@H]1[C@H]2OC(=O)[C@@H]1[C@]1(O)C[C@H]3O[C@]34C(=O)O[C@H]2[C@]14C`, the Potency result in assay [1], in assay [2], in [3], in [4], in assay [5] and in assay [6] was “inactive” throughout. The Potency entry in assay [9], in [10], in assay [11], in assay [12], in [13] and in [14] was “inactive” in each case. The Potency entry in assay [16] and in [17] was “inactive” each time. In addition, the compound was called inactive in [7] and in assay [8]. Besides, the max activation in [18] is -2.48% (inactive).
In the case of `NCC(O)c1cccc(O)c1` (stereo not given), the Potency entry in assay [1], in assay [2], in assay [3], in assay [4], in assay [5] and in [6] was “inactive” throughout. The Potency entry in [9], in [10], in assay [11], in assay [12], in assay [13] and in assay [14] was “inactive” throughout. Also, the Potency entry (with Aromatase (Homo sapiens); in [15]; in [19]; in assay [16]; in assay [17]) was “inactive” throughout. Moreover, the result in assay [7] and in assay [8] was inactive. In addition, the max activation in assay [18] is -2.06% (inactive).
Take `c1ccccc1`: the Potency result in assay [1], in assay [2], in assay [3], in assay [4], in assay [5] and in [6] was “inactive” in each case. The Potency entry in assay [9], in [10], in assay [11], in assay [12], in assay [13] and in [14] was “inactive” throughout. Besides, the Potency result (with Aromatase (Homo sapiens); in [15]; in assay [16]) was “inactive” each time. Further, the outcome in assay [7] and in [8] was inactive.
For `C[C@]12CC[C@H](OS(=O)(=O)O)CC1=CC[C@@H]1[C@@H]2CC[C@]2(C)C(=O)CC[C@@H]12`, the Potency entry in assay [1], in assay [2], in assay [3], in assay [4], in assay [5] and in [6] was “inactive” each time. Also, the Potency entry in [9], in assay [10], in assay [11], in assay [12], in assay [13] and in assay [14] was “inactive” each time. The Potency result (with Aromatase (Homo sapiens); in assay [15]; in [19]; in assay [16]; in [17]) was “inactive” in each case. The result in assay [7] and in assay [8] was inactive. In [18], the max activation is -3.4% (inactive).
On to `Oc1c(Cl)cc(Cl)cc1Cl`, for which the Potency entry in assay [3], in assay [4], in assay [5], in assay [6], in assay [9] and in assay [10] was “inactive” in each case. The Potency entry (in assay [12]; with Aromatase (Homo sapiens)) was “inactive” each time. Also, the compound was called inactive in assay [7] and in assay [8].
As for `COC(COC(N)=O)C1=C(N2CC2)C(=O)C(C)=C(N2CC2)C1=O` (stereo not given), the Potency entry in [1], in [2], in [3], in assay [4], in assay [5] and in assay [6] was “inactive” in each case. Further, the Potency result in assay [9], in assay [10] and in assay [17] was “inactive” in each case. Also, the result in assay [7] and in [8] was inactive. For the same compound, the Potency in assay [11] was 13.3 µM (active); in assay [13], 13.4 µM (active); in assay [14], 6.68 µM (active); with Aromatase (Homo sapiens), 21.1 µM (active); in assay [19], 29.8 µM (active). In addition, in assay [18], the max activation was -20.2% (inactive).
